In the library only some 19% were active in any assay of this set; here they are far more common.
IL-1B inflam inh: blocks inflammasome-driven IL-1 beta release; THP-1 LPS/ATP IL-1B secretion, AlphaLISA, 16 h; hits give low values; activity change, % at 57.5 µM; hit rate 4.7% among 360,000; AID 743279; in the data active = activity change below about -50%; inconclusive = mostly about -30% to -49%
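THP-1 cells pretreated 1 hr with compounds (up to 57.5 uM final), then stimulated with LPS (250 ng/mL final) plus ATP (1.25 mM final); secreted IL-1B measured by AlphaLISA after 16 hr, decreased signal indicating inhibition.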
HT1080 IDH1KD tx: kills HT-1080 cells with IDH1 knockdown | HT-1080 IDH1 knockdown viability, ATP luminescence, 48 h | Potency, µM (top dose mostly 46.1 µM), inactives show at the top dose activity, negative = toxicity, usual class: cytotoxic | hit rate 2% among 360,000;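 also: potency is read from the fitted curve at half-maximal effect; 0% = DMSO wells and -100% = cell-free medium wells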
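Assay cells: HT-1080 with IDH1 knockdown, 750 per well, RPMI/5% FBS. Exposure: 48 h at 37 °C following 2 h pre-incubation. Read: CellTiter-Glo luminescence; fitted concentration-response, curve class assigned.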
uPA generation: blocks generation of uPA at the cell surface. cell surface uPA generation assay, qHTS. Potency, µM (top dose mostly 38.3 µM), without a hit: top-dose activity change, negative = inhibition, hits mostly inhibitors. hit rate 0.31% among 330,000. AID 540303; active = well fitted inhibition curve with a large enough effect; inconclusive = small, poorly fitted or top-dose-only effect; inactive = no such curve, though single readings can be large or run the other way; tested in mouse RAW 264.7 cells; also: potency is read from the fitted curve at half-maximal effect; nearly all actives have a fitted effect of over 55% in size
HT1080NT lethal: kills 2HG-producing HT-1080-NT fibrosarcoma cells. HT-1080-NT fibrosarcoma viability, CellTiter-Glo ATP luminescence, 48 h. Potency, µM (series often up to 46.1 µM), without a hit: at the top dose activity, negative = less viability, usual class: cytotoxic. hit rate 1.6% among 360,000;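 also: NT is the 2HG producing partner of a matched IDH1 knockdown line; potency is read from the fitted curve at half-maximal effect; 0% = DMSO-treated cells and -100% = media-only wells without cells; nearly all actives have a fitted effect of over 55% in size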
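750 cells/well, RPMI + 5% FBS; 2 h settle, compound pin-transfer, 48 h at 37 degrees C. CellTiter-Glo 10 min RT, luminescence. Normalized to DMSO and media-only wells.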
TDP1 cell CPT: growth inhibition of DT40 Tdp1-/-;hTDP1 cells with camptothecin (screen for TDP1 inhibitors) | hit rate 12% among 420,000 | chicken DT40 Tdp1-/-;hTDP1 cells + 20 nM CPT, ATP luminescence, 48 h | Potency, µM (titrated, usually from 46.2 µM), for the others: at the top dose activity change, negative = growth inhibition, hits mostly inhibitors; also: potency is read from the fitted curve at half-maximal effect; nearly all actives have a fitted effect of over 55% in size
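Chicken DT40 Tdp1-/- cells stably complemented with human TDP1 were seeded at 400 cells/well in medium containing 20 nM camptothecin, exposed to pin-transferred compounds, and grown at 37 °C for at least 48 hr. Viability was read as ATP luminescence.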
TDP1 cell noCPT: qHTS for Inhibitors of human tyrosyl-DNA phosphodiesterase 1 (TDP1): qHTS in cells in absence of CPT; DT40 Tdp1-/- hTDP1 cells, no CPT, ATP luminescence, 48 h; Potency, µM (top dose mostly 46.2 µM), for the others: top-dose activity change, negative = growth inhibition, actives largely listed as inhibitors; hit rate 15% among 420,000; AID 686978, 2013; also: potency is read from the fitted curve at half-maximal effect; nearly all actives have a fitted effect of over 55% in size
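Chicken DT40 Tdp1-/- cells stably complemented with human TDP1 were seeded at 400 cells/well with DMSO in place of 20 nM camptothecin. After compound pinning, cells grew at least 48 hr at 37 °C; viability read by CellTiter-Glo luminescence.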
An asterisk follows results filed as active; ? = inconclusive; / = not tested or not shown; [ ] = another dose, or the depositor's remark. Unless noted, calls follow the shape of the dose curve; as a rule, active = well fitted curve in the direction sought with a large enough effect; inconclusive = small, poorly fitted or top-dose-only effect, or another doubt; inactive = no such curve, though single readings can be large; an effect the other way counts as inactive or inconclusive. Unless noted, % is scaled to controls: 0 for no effect and ±100 for the full control effect.

SMILES	IL-1B inflam inh	HT1080 IDH1KD tx	uPA generation	HT1080NT lethal	TDP1 cell CPT	TDP1 cell noCPT
CCOc1ccc(S(=O)(=O)Nc2cccc(Cl)c2)cc1	-10	-4%[9.24 µM]	?	?	23µM*	?
COc1ccc(NC(=O)c2noc3c2CCCC3)cc1Cl	/	/	/	/	-22%	-1%
Cn1c(=O)c2cc(NC(=O)NCc3ccccc3)ccc2n1Cc1ccc(Cl)cc1	42	-21%	/	-11%	?	?
CC1CCCN(C(=O)c2ccc(-c3ccccc3Cl)o2)C1 (configuration not stated)	-17	-8%	5%	-13%	12µM*	?
CCN(CC)S(=O)(=O)c1ccc(S(=O)(=O)N2CCC(C(=O)NC3CCN(Cc4ccccc4)CC3)CC2)cc1	4	13%	7%	13%	1%	-6%
COc1cc(/C=C(\C#N)c2nc3ccccc3[nH]2)cc(Cl)c1OCc1ccccc1Cl	/	/	/	/	7.3µM*	18µM*
COc1ccc(-c2ccc(=O)n(Cc3cccc(Cl)c3)n2)cc1	-51*	-14%	-17%	-10%	?	?
c1ccc(CCn2c3ccccc3c3nnc(SCc4ccc5nonc5c4)nc32)cc1	-4	7.1µM*	?	?	15µM*	16µM*
Nc1ccc(Oc2ccc3c(c2)C(=O)NC3=O)cc1	0	-4%	-1%	-4%	2%	-15%
CCOc1ccccc1NC(=O)Cn1ncc2c(=O)oc3ccc(C)cc3c21	/	/	/	/	-5%	-14%
CCN(C[C@H]1N[C@@](Cc2ccccc2)(C(=O)OC)[C@H]2C(=O)N(C)C(=O)[C@@H]12)S(=O)(=O)c1ccc(OC(F)(F)F)cc1	-27	-9%	10%	-12%	?	16µM*
COc1ccccc1N1CCN(C(=O)C2CCCN(c3ncnc4c3nc3n4CCCCC3)C2)CC1 (configuration not stated)	31	-10%	4%	-25%	15µM*	16µM*
Cc1nc(-c2ccccc2)sc1-c1ccc(SCC(=O)Nc2ccc(F)cc2F)nn1	/	/	/	/	-28%	?
COc1ccc(NC(=S)NC2CCCCC2)cn1	-1	-12%	-2%	9%	7%	-9%
COc1ccc(S(=O)(=O)N2CCN(c3ccc(F)cc3)CC2)cc1OC	16	-1%	11%	1%	-19%	-17%
CCOC(=O)CNC(=O)CSc1nc(C(C)C)nc2c1cnn2-c1ccccc1	6	10%	/	16%	-22%	?
CCCc1n(CC)c2ccccc2[n+]1CC(O)COC1CCCCC1 (configuration not stated)	5	2%	-2%	-19%	5.2µM*	4.1µM*
CCn1cc2nc(SCc3ccccc3)n(Cc3ccc(C)cc3)c(=O)c2n1	/	/	/	/	16µM*	10µM*
Fc1ccc(Nc2ncnc3sc4c(c23)CCC4)cc1F	27	17%	0%	11%	-4%	-2%
Cc1ccc(C(=O)OCC(=O)NCc2cccs2)cc1S(=O)(=O)N1CCOCC1	1	-2%	1%	1%	-15%	2%
COc1ccc(CCNc2nc(-c3ccc(O)cc3)cs2)cc1OC	-62*	-10%	?	-8%	16µM*	16µM*
CCN(CC)CCN(Cc1cc2cccc(C)c2[nH]c1=O)C(=S)Nc1ccccc1	-80*	-20%	1%	-11%	?	?
CC(C)CC(=O)Nc1c(C(=O)N2CCN(c3ccccc3F)CC2)oc2ccccc12	/	/	/	/	13µM*	10µM*
COc1ccc(CC(N)c2csc(NC(=O)NCc3ccccc3)n2)cc1 (configuration not stated)	-15	18µM*	/	?	21µM*	?
CCc1ccc(CNC(=O)c2ccc(-c3nc(CS(=O)(=O)c4ccccc4)c(C)o3)cc2)cc1	/	/	/	/	15µM*	?
Cc1ccc(Nc2c(-c3ccco3)nc3ccccn23)cc1	-15	2%	-1%	-1%	-14%	?
COc1ccc(CNCc2cc3c(C(C)(C)C)nn(-c4ccccc4)c3[nH]c2=O)cc1	10	?	-24%	?	26µM*	18µM*
O=[N+]([O-])c1ccc(O)c(C=Nc2cccc3ncccc23)c1	6	-22%	-9%	-17%	?	-24%

Source: PubChem
